Bioassay records (PubChem)
Most compounds without a hit are left out; they make up all but 2.2% or so of the library.
ADAM10 inh: inhibits human ADAM10; recombinant ADAM10, EDANS/DABCYL FRET peptide cleavage, 3 h; O14672; inhibition, % at 7 µM; AID 720582; 370,000 compounds, 0.62% hits;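 active = inhibition above a per-campaign cutoff equal to the mean of compounds falling between control-based bounds plus 3 SD, cut at about 20% in these data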;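 also: 0% = DMSO wells while the 100% control is not disclosed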
NPR1 activator: GC-A (human) enzyme activation; activation, % at 10 µM; 370,000 compounds, 0.14% hits; P16066; HEK293 GC-A cells, cGMP TR-FRET, EC30 ANP; 0% at EC30 ANP, 100% saturating ANP; in the data active = activation above about 40%
ADAM17 inh: ADAM17 inhibition, QFRET primary screen; recombinant ADAM17, EDANS/DABCYL FRET peptide cleavage; 370,000 compounds, 0.83% hits; P78536; inhibition, % at 6.95 µM; AID 720648;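 active = inhibition above the mean of compounds lying between control limits plus 3 SD, set per campaign, cut at about 8.5% in these data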;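 also: 0% = DMSO-only wells as the low control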
proKLK7 act: proKLK7 (human) activation, primary screen; P49862; purified proKLK7, EDANS-DABCYL substrate fluorescence; 100% is mature enzyme control, 0% vehicle; activation, % at 7 µM; 370,000 compounds, 0.9% hits; AID 652039;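 active = activation above the mean of all tested compounds plus 3 SD, computed per campaign excluding outliers beyond control limits, cut at about 13% in these data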
Target sequence (P49862 whole entry, looked up): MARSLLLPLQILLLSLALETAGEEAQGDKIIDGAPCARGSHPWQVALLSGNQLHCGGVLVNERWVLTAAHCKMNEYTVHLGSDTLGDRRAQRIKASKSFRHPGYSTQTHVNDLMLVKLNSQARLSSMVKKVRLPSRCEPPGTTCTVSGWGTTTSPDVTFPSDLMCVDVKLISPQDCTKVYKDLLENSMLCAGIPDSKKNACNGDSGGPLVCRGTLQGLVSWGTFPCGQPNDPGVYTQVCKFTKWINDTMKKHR
GC-B act: GC-B (human) receptor activation; AID 1920062; HEK293-GC-B cells, CNP EC30, cGMP TR-FRET; 0% at EC30 CNP, 100% saturating CNP; 370,000 compounds, 0.11% hits; activation, % at 10 µM; P20594;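 active = activation at 10 µM reaching about 35% in either raw or pattern-adjusted values, limit read from the data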
ADAM10 ctr: ADAM10 inhibition, counter-screen for ADAM17 exosite hits. shares compounds with ADAM17 inh. recombinant ADAM10, EDANS/DABCYL FRET peptide cleavage, 3 h. inhibition, % at 6.95 µM. 2,900 compounds, 47% hits. AID 743256;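 active = mean inhibition over the triplicate runs exceeds the activity threshold set in the earlier primary screen, cut at about 20% in these data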;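 also: 0% = DMSO wells and 100% = marimastat wells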
ADAM17 confirm: human ADAM17 inhibition, confirmation | shares compounds with ADAM17 inh | recombinant ADAM17, EDANS/DABCYL QFRET peptide cleavage | inhibition, % at 6.95 µM | 2,900 compounds, 65% hits | AID 743257;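 active = mean inhibition across replicates above the hit cutoff set in the primary screen, cut at about 8.5% in these data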;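 also: 0% = DMSO wells and 100% = marimastat wells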
* = called active by the depositor; i = inactive; / = no result shown.

SMILES	ADAM10 inh	NPR1 activator	ADAM17 inh	proKLK7 act	GC-B act	ADAM10 ctr	ADAM17 confirm
COC(=O)CN1C(c2ccc(Cl)cc2)=Nc2ccc(Cl)cc2C1c1ccccc1 (stereo not given)	12	-17	9.0*	0	-15	23*	13*
N#CCC[C@@H]1CC[C@]2(CCCN(C(=O)c3ccco3)C2)O1	1	3	1	-1	4	/	/
COc1ccc(S(=O)(=O)Nc2ccc3c(c2)C(=O)N([C@H](C)CO)C[C@H](C)[C@@H](CN(C)C(=O)Nc2ccc(C(F)(F)F)cc2)OCCCC[C@H](C)O3)cc1	13	1	10*	1	1	39*	21*
O=S1(=O)c2ccc(N3CCSCC3)cc2Oc2ccccc2CN1Cc1cn(Cc2ccc(F)cc2)nn1	9	2	5	-1	2	/	/
O=C(N/N=C/c1ccc[nH]1)c1cc(-c2ccc(Cl)cc2)nc2ccccc12	16	-10	9.6*	-6	-5	22*	15*
COc1ccccc1CNC(=O)c1c(N)n(CCCN2CCOCC2)c2nc3ccccc3nc12	i	13	-418	-30	5	/	/
Cc1ccc2nc(N3CCC(C(=O)O)CC3)nc(-c3ccccc3)c2c1	-199	0	-51	6	-7	/	/
C=CCn1c(SCC(=O)Nc2ccccc2-c2ccccc2)nnc1-c1ccccc1	9	-10	4	1	-11	/	/
Nn1c(SCC(=O)Nc2cccc3ccccc23)nnc1-c1n[nH]c2c1CCC2	3	0	0	1	-7	/	/
N#CC(C#N)=C1C=C2C=C(N3CCCCCC3)CCC2CC1 (stereo not given)	-15	-5	9.7*	10	-2	0	5
C[C@@]12C(=O)Nc3ccc(Cl)cc3C(=O)N1[C@H]1c3cc(Cl)ccc3OC[C@@H]1[C@@H]2c1ccccc1	10	-7	7	-1	-4	/	/
O=C(OC12CCCN(C1)/C(=C/c1cccc(Cl)c1)C2)c1ccno1 (stereo not given)	4	4	0	0	-2	/	/
Cc1ccc(S(=O)(=O)N(CC(=O)Nc2cccc(N(C)S(C)(=O)=O)c2)c2ccc(Cl)c(Cl)c2)cc1	25*	-8	13*	0	0	39*	22*
N#Cc1c2c(c(-n3cnc4ccccc43)n3c1nc1ccccc13)CCC2	-10	12	-7	0	-16	/	/
Clc1ccc(OCCOCCOc2cccc3cccnc23)c(Br)c1	13	-4	8.9*	0	-3	12	13*
CC1(c2nnc(-c3cccc(Cl)c3)o2)CC(c2ccc(F)cc2)=NO1 (stereo not given)	10	-2	11*	0	-4	-3	3
COc1cc(C=Nn2c(-c3ccc(F)cc3)n[nH]c2=S)ccc1OCc1ccccc1	-1	-7	-2	0	-7	/	/
N#CC1=C(N)Oc2cc(N)ccc2C1c1ccc(Cl)cc1 (stereo not given)	-5	29	-1	1	6	/	/
COc1cccc2c1cc1c(=O)n(CC(=O)N3CCCCCC3)nc(C)n12	i	5	-217	1	0	/	/
Cc1ncc([N+](=O)[O-])n1CC(=O)N/N=C/c1ccccc1F	12	3	9.9*	0	6	5	3
COCc1cn(-c2ccc3c(c2)[C@@]2(CC(=O)N(C)C2c2ccccc2)C(=O)N3CC(C)C)nn1 (stereo not given in full)	3	-1	1	0	3	/	/
C=CCN(C)CC#Cc1ccc(C)cc1	-2	3	-3	0	-10	/	/
C=CCc1cccc(CNc2nc3ccccc3n2CCN2CCOCC2)c1O	14	-12	12*	0	-15	11	9.3*
Cc1ccc(-n2nnnc2CNC(=O)C2CC(=O)N(c3ccccc3)C2)cc1C (stereo not given)	2	-5	9.4*	0	3	1	4
CCC[C@H]1[C@@H](NC(=O)C#Cc2ccccc2)CC[C@@]23CCCN2C(=O)CCC[C@@H]13	1	-2	-1	/	-1	/	/
SMILES	ADAM10 inh	NPR1 activator	ADAM17 inh	proKLK7 act	GC-B act	ADAM10 ctr	ADAM17 confirm
COc1ccc2c(c1)C(=O)N1[C@H]3c4cc(C)ccc4OC[C@@H]3[C@H](c3ccccc3)[C@]1(C)C(=O)N2	14	0	8.9*	-4	-8	6	9.6*
CC(C)(C)NC(=O)NC(=O)COC(=O)c1cccc(NS(=O)(=O)c2ccc(F)c(F)c2)c1	11	1	6	0	1	/	/
O=C(CN1c2ccccc2Sc2ccccc21)N/N=C/c1ccc([N+](=O)[O-])cc1	15	-12	13*	0	-3	29*	17*
CC(C)C[C@H](CO)N(Cc1ccccc1)S(=O)(=O)N(Cc1ccccc1)[C@@H](CO)CC(C)C	-3	-9	13*	0	-20	47*	26*
Cc1ccc(NC(=S)NNc2ccc([N+](=O)[O-])cc2S(=O)(=O)Nc2ccccc2C(=O)O)cc1C	11	-2	4	0	5	/	/
COc1ccc(CCNC(=O)Nc2ccc3c(c2)[C@]2(CC(=O)N(CC(C)C)C2c2ccccc2)C(=O)N3C)cc1OC (stereo not given in full)	2	-2	5	0	-3	/	/
CC(C)(C)NS(=O)(=O)c1ccc(CCC(=O)NCc2ccc3c(c2)OCO3)cc1	5	1	9.0*	0	2	8	7
CCOC(=O)c1c(NC(=O)C2C3C=CC(CC3)C2C(=O)O)sc(C)c1C (stereo not given)	2	5	9.1*	0	-1	-12	0
COc1cc(O)c(C(CC(=O)N2CC(C)OC(C)C2)c2ccc3c(c2)OCO3)c(OC)c1 (stereo not given)	-5	-7	-5	/	-12	/	/
O=C(NC1CCC(O)CC1)c1cc(-c2ccc(Cl)cc2)nc2ccccc12 (stereo not given)	-20	0	-4	0	-2	/	/
CC(C)C(c1nnnn1Cc1ccco1)N1CCN(c2cccc(Cl)c2)CC1 (stereo not given)	20	-4	14*	0	-4	12	8
CCCCN1C[C@H](c2ccc(OC)cc2)[C@@H](CC(=O)Nc2ccc(Br)cc2)C1=O	10	-4	14*	0	-1	4	4
CCCn1nc([N+](=O)[O-])c(C(C#N)c2nc3ccccc3s2)c(Cl)c1=O (stereo not given)	20	3	8.6*	0	2	24*	18*
Oc1ccccc1CNc1nc2ccccc2n1CCN1CCCCC1	0	-29	0	0	-21	/	/
O=C(c1ccco1)N1CCN(c2nc(C3CC3)nc3c2nnn3Cc2ccccc2Cl)CC1	13	0	11*	1	-1	19	8
O=C(c1ccc(S(=O)(=O)c2cccc(Cl)c2)c([N+](=O)[O-])c1)N1CCN(Cc2ccccc2)CC1	10	7	10*	1	-3	25*	17*
